In PubChem BioAssay (NCI):
Compounds without any hit were thinned out: in the full panel of roughly 83,000, 20% have a hit.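 Cells were grown in 96-well plates and exposed to the test compound at a single concentration for 48 hours; results are reported as percent growth, with values below 10 considered active.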 Activity calls are given as the source filed them.

Experiments:
Test in all cases: NCI-60 one-dose screen, 48 h (100 = growth as untreated, 0 = no growth, -100 = all killed)
Details in all cases: 10 µM unless noted
DU-145 prostate = test system: DU-145 prostate
K-562 leukemia = test system: K-562 leukemia
MALME-3M melanoma = test system: MALME-3M melanoma
MDA-MB-231 breast = test system: MDA-MB-231 breast
RXF 393 renal = test system: RXF 393 renal
SF-268 CNS = test system: SF-268 CNS
SF-295 CNS = test system: SF-295 CNS
SF-539 CNS = test system: SF-539 CNS
UACC-257 melanoma = test system: UACC-257 melanoma
M14 melanoma = test system: M14 melanoma
HCT-15 colon = test system: HCT-15 colon
HT29 colon = test system: HT29 colon
SNB-75 CNS = test system: SNB-75 CNS
SNB-19 CNS = test system: SNB-19 CNS
U251 CNS = test system: U251 CNS
PC-3 prostate = test system: PC-3 prostate
SK-MEL-5 melanoma = test system: SK-MEL-5 melanoma
UACC-62 melanoma = test system: UACC-62 melanoma
SK-MEL-28 melanoma = test system: SK-MEL-28 melanoma
LOX IMVI melanoma = test system: LOX IMVI melanoma

SMILES | growth (DU-145 prostate) | growth (K-562 leukemia) | growth (MALME-3M melanoma) | growth (MDA-MB-231 breast) | growth (RXF 393 renal) | growth (SF-268 CNS) | growth (SF-295 CNS) | growth (SF-539 CNS) | growth (UACC-257 melanoma) | growth (M14 melanoma) | growth (HCT-15 colon) | growth (HT29 colon) | growth (SNB-75 CNS) | growth (SNB-19 CNS) | growth (U251 CNS) | growth (PC-3 prostate) | growth (SK-MEL-5 melanoma) | growth (UACC-62 melanoma) | growth (SK-MEL-28 melanoma) | growth (LOX IMVI melanoma)
CCCCCCCCCCCCCCCCCCOc1ccc(CC(=O)OCC[N+]2(C)CCCCC2)cc1 | 107% (inactive) | 83.9% (inactive) | 98.8% (inactive) | 100% (inactive) | 102% (inactive) | 100% (inactive) | 110% (inactive) | 99.4% (inactive) | 96% (inactive) | 99.8% (inactive) | 97.5% (inactive) | 91.4% (inactive) | 102% (inactive) | 87.5% (inactive) | 91.9% (inactive) | 92.2% (inactive) | 100% (inactive) | 88.8% (inactive) | 106% (inactive) | –
COc1cc(C(=O)c2cnc(-c3c[nH]c4cccc(C)c34)[nH]2)cc(OC)c1OC | -6.2% (active) | 8.72% (active) | 53.8% (inactive) | -3.1% (active) | 75.2% (inactive) | 18.9% (inactive) | 7.59% (active) | 0.434% (active) | 83.9% (inactive) | -2.55% (active) | 12% (inactive) | 6.72% (active) | 20.3% (inactive) | 37.9% (inactive) | 17.7% (inactive) | 19.4% (inactive) | -30.7% (active) | 32.6% (inactive) | 59.3% (inactive) | 24.9% (inactive)
C[C@H](C(=O)Nc1ccc(S(N)(=O)=O)cc1)S(=O)(=O)c1ccccc1 | 108% (inactive) | 106% (inactive) | 101% (inactive) | 114% (inactive) | 88.1% (inactive) | 102% (inactive) | 94.6% (inactive) | 102% (inactive) | 103% (inactive) | 104% (inactive) | 98.1% (inactive) | 107% (inactive) | 96.9% (inactive) | 95.5% (inactive) | 97.5% (inactive) | 101% (inactive) | 99.2% (inactive) | 102% (inactive) | 115% (inactive) | 98% (inactive)
O=c1c2cc(F)ccc2sc2c(N3CCCCC3)nc3ccccc3c12 | 107% (inactive) | 112% (inactive) | 104% (inactive) | 98.9% (inactive) | 104% (inactive) | 102% (inactive) | 101% (inactive) | 102% (inactive) | 97.3% (inactive) | 96.8% (inactive) | 103% (inactive) | 98% (inactive) | 90.2% (inactive) | 101% (inactive) | 94.1% (inactive) | 98.1% (inactive) | 97.8% (inactive) | 96.1% (inactive) | 109% (inactive) | –
CCCCOc1ccc(/C=N/NC(N)=S)cc1 | 95.6% (inactive) | 65% (inactive) | 90.2% (inactive) | 55.7% (inactive) | 85.7% (inactive) | 88.7% (inactive) | 96.9% (inactive) | 78.9% (inactive) | 78.4% (inactive) | 78% (inactive) | 55.7% (inactive) | 61.5% (inactive) | 72.9% (inactive) | 89.8% (inactive) | 89.9% (inactive) | 81% (inactive) | 95.7% (inactive) | 75.5% (inactive) | 96.5% (inactive) | 94.2% (inactive)
Cn1cc(C(=O)c2nc(-c3cn(C)c4ccc(F)cc34)no2)c2cc(F)ccc21 | 110% (inactive) | 96.2% (inactive) | 96.4% (inactive) | 96.7% (inactive) | 116% (inactive) | 99.6% (inactive) | 100% (inactive) | 107% (inactive) | 94.9% (inactive) | 100% (inactive) | 93.4% (inactive) | 95.5% (inactive) | 87.4% (inactive) | 104% (inactive) | 98.1% (inactive) | 80.3% (inactive) | 94.2% (inactive) | 88.4% (inactive) | 110% (inactive) | –
Cc1nc2nc(SCC(=O)O)[nH]c2c(=O)[nH]1 | 113% (inactive) | 94.9% (inactive) | 112% (inactive) | 110% (inactive) | 109% (inactive) | 108% (inactive) | 97.9% (inactive) | 97.6% (inactive) | 96.7% (inactive) | 102% (inactive) | 103% (inactive) | 96.8% (inactive) | 110% (inactive) | 92.5% (inactive) | 96.8% (inactive) | 96.6% (inactive) | 100% (inactive) | 96.4% (inactive) | 106% (inactive) | 95.3% (inactive)
CNc1nc2c(s1)C(c1cccc(F)c1)CC(=O)N2 (centres undefined) | 106% (inactive) | 95.6% (inactive) | 110% (inactive) | 104% (inactive) | 93.9% (inactive) | 94.1% (inactive) | 104% (inactive) | 92% (inactive) | 107% (inactive) | 106% (inactive) | 104% (inactive) | 104% (inactive) | 76.8% (inactive) | 92.8% (inactive) | 94.6% (inactive) | 98.5% (inactive) | 101% (inactive) | 92.3% (inactive) | 103% (inactive) | 98.4% (inactive)
Cc1nc2ccccc2n1CC1C(=O)NC(=O)NC1=O | 117% (inactive) | 94.8% (inactive) | 106% (inactive) | 114% (inactive) | 123% (inactive) | 106% (inactive) | 102% (inactive) | 100% (inactive) | 101% (inactive) | 110% (inactive) | 106% (inactive) | 107% (inactive) | 94.1% (inactive) | 98.5% (inactive) | 99.4% (inactive) | 103% (inactive) | 100% (inactive) | 103% (inactive) | 108% (inactive) | –
CCCCn1c(=O)c(-c2cc(-c3ccc(Cl)cc3)nc(-c3ccc(Cl)cc3)c2)cc2ccc(Cl)cc21 | 108% (inactive) | 97.8% (inactive) | 98.5% (inactive) | 96.5% (inactive) | 103% (inactive) | 94.2% (inactive) | 100% (inactive) | 96.1% (inactive) | 101% (inactive) | 107% (inactive) | 105% (inactive) | 109% (inactive) | 86.4% (inactive) | 96.1% (inactive) | 101% (inactive) | 94.6% (inactive) | 104% (inactive) | 95.4% (inactive) | 106% (inactive) | 98.1% (inactive)
CCCCOc1nc2ccc(OC)cc2cc1-c1cc(-c2ccc(Cl)cc2)nc(-c2ccc(Cl)cc2)c1 | 114% (inactive) | 106% (inactive) | 100% (inactive) | 93.5% (inactive) | 101% (inactive) | 99.8% (inactive) | 98.1% (inactive) | 98.3% (inactive) | 99.6% (inactive) | 111% (inactive) | 104% (inactive) | 104% (inactive) | 91.2% (inactive) | 93.6% (inactive) | 102% (inactive) | 96.9% (inactive) | 102% (inactive) | 93.5% (inactive) | 104% (inactive) | 101% (inactive)
CCN1C(=O)N(CC)C2Nn3c(s/c(=C4\C(=O)Nc5ccccc54)c3=O)=NC21 (centres undefined) | 10.2% (inactive) | 20.2% (inactive) | 56.5% (inactive) | 48.3% (inactive) | -1.37% (active) | 64.9% (inactive) | 56.6% (inactive) | 10.9% (inactive) | 67.4% (inactive) | 14.9% (inactive) | 35.9% (inactive) | 81.2% (inactive) | 19.3% (inactive) | 55.8% (inactive) | 42.8% (inactive) | 30.3% (inactive) | 41.6% (inactive) | 46.6% (inactive) | 60% (inactive) | –
O=c1ccc(N=Nc2ccccc2)ccc1Cl | 93.2% (inactive) | 0.344% (active) | 55% (inactive) | -1.83% (active) | 6.49% (active) | 92.5% (inactive) | 69.6% (inactive) | 45.8% (inactive) | 74.6% (inactive) | 46.6% (inactive) | 2.07% (active) | 27.5% (inactive) | 74.5% (inactive) | 81.8% (inactive) | 54.4% (inactive) | 56.2% (inactive) | 55.5% (inactive) | 55.7% (inactive) | 92.5% (inactive) | –
